High-throughput results deposited in PubChem by National Center for Advancing Translational Sciences (NCATS).
Compounds with a hit are over-represented: about 19% of the library has one in this group of screens.
Shiga inhibitor: inhibitors of Shiga toxin in Vero cells. 290,000 compounds, 9.2% hits. AID 2315. inhibition, % at 38.7 µM. Vero cells, Shiga toxin protein synthesis inhibition reporter; in the data active = inhibition mostly above about 28%, no sharp cut-off; inactive = mostly below about 43%; also: 0% is about no effect
Pf growth 48h: P. falciparum growth inhibition at 48 hours (one generation). P. falciparum luciferase growth in erythrocytes, 48 h. Potency, µM (doses to about 28.7 µM), for inactives: at the highest dose activity change, negative = inhibition, actives largely listed as inhibitors. 310,000 compounds, 5.9% hits. AID 504832; also: potency is read from the fitted curve at half-maximal effect; % is scaled to controls: 0 for no effect and ±100 for the full control effect
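Compounds are pin-transferred into medium, infected erythrocytes (2% hematocrit, 0.1% parasitemia final) are added, and plates sit one parasite generation at 37 C in 5% CO2. Detection reagent is then added and luminescence measured.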
AMA1 RON2 block: AMA1-RON2 (P. falciparum) interaction inhibition | AlphaScreen AMA1-biotinylated RON2 peptide binding | Potency, µM (series often up to 58.2 µM), inactives show at the highest dose activity change, negative = inhibition, usual class: inhibitors | 360,000 compounds, 0.2% hits | AID 720542;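 also: potency is read from the fitted curve at half-maximal effect; 0% = vehicle wells and -100% = peptide control; nearly all actives have a fitted effect of over 45% in size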
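AMA1 (3D7) with his tag at 25 nM final met compounds first, then biotinylated RON2 peptide at 25 nM; detection used donor plus acceptor beads, 10 µg/mL apiece, read by AlphaScreen after 30 min at room temperature.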
CHX counter: affects cycloheximide protein synthesis inhibition readout, counter-screen. cell reporter, cycloheximide protein synthesis inhibition counterscreen. max response, %. 300,000 compounds, 12% hits; in the data active = max response mostly above about 13%, no sharp cut-off; inactive = mostly below about 14%; also: read at 38.3 µM for the half of the compounds with a filed dose; 0% is about no effect
SARS PLpro yeast: SARS-CoV PLP inhibition in yeast | S. cerevisiae expressing SARS-CoV PLpro, growth rescue | Potency, µM (doses to about 32.9 µM), for inactives: at the top dose activity, positive = growth rescue, most hits filed as activators | 330,000 compounds, 0.19% hits; calls by dose curve; also: potency is read from the fitted curve at half-maximal effect; 0% is about no effect; nearly all actives have a fitted effect of over 55% in size
Pf growth 96h: inhibits malaria parasite growth, 96 h | P. falciparum luciferase reporter growth, 96 h | Potency, µM (doses to about 28.7 µM), without a hit: top-dose activity change, negative = inhibition, actives largely listed as inhibitors | 320,000 compounds, 6.9% hits; also: potency is read from the fitted curve at half-maximal effect; % is scaled to controls: 0 for no effect and ±100 for the full control effect
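Infected RBCs, 2% Hct / 0.05% parasitemia final; luciferase-reporter P. falciparum; cpd 96 h, 37 C, 5% CO2; luciferase detection reagent; luminescence.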
* hit, by the source's call; ? = inconclusive; nt = no result given; + = active, no number. Unless noted, calls follow the shape of the dose curve; as a rule, active = well fitted curve in the direction sought with a large enough effect; inconclusive = small, poorly fitted or top-dose-only effect, or another doubt; inactive = no such curve, though single readings can be large; an effect the other way counts as inactive or inconclusive.

SMILES	Shiga inhibitor	Pf growth 48h	AMA1 RON2 block	CHX counter	SARS PLpro yeast	Pf growth 96h
Cc1c(C(=O)Nc2ccncc2)sc2nc(-c3ccc(F)cc3)cn12	23.9	2.33µM*	-23.2%	16.8*	-4.1%	2.33µM*
COc1cc(C(=O)Oc2ccc3c(c2)OCC3=O)cc(OC)c1OC	-11.7	33.6%	7.1%	-2.3	-1.1%	?
COc1ccc(C=O)cc1	nt	27.9%	-5.5%	nt	0.5%	5.2%
Cc1ccc(-c2c(NCCc3ccccc3)c(=O)c2=O)cc1	22.3	?	-0.3%	9.2	1.0%	-3.8%
COc1ccc(C(=O)Nc2nnc(SCC(=O)NCc3ccco3)s2)cc1OC	11.6	16.3%	-17.1%	10.4	1.5%	?
COCCCNC(=O)c1ccc(Cn2c(=O)c3ccccc3n(Cc3ccccc3C#N)c2=O)cc1	-14.9	nt	0.0%	-2.0	4.3%	-31.6%
CC(=O)c1ccc2c(c1)N(Cc1ccccc1Cl)C(=O)C(C)S2 (stereo unspecified)	nt	nt	10.1%	nt	nt	nt
CCCC[n+]1ccn(-c2nc3ccccc3nc2[N-]S(=O)(=O)c2ccc(C)cc2)c1	-7.0	nt	2.7%	-0.3	-1.0%	0.9%
CCCN(C(=O)COC(=O)CC1CCCCC1)c1c(N)n(Cc2ccccc2)c(=O)[nH]c1=O	nt	8.28µM*	4.2%	nt	2.8%	?
CCCCNC(=O)Cn1nc(Cc2ccncc2)c2ccccc2c1=O	-10.0	36.4%	-9.4%	-2.1	0.1%	9.28µM*
COc1ccc(/C=N/N(C)C2=NCCN2)c(OC)c1OC	20.2	0.5%	2.1%	10.7	1.3%	9.0%
COc1ccc(N/C(C)=C/C(=O)c2ccccc2)cc1	163.6*	190.7%	-11.9%	64.1*	1.6%	11.7µM*
Cc1ccc(NC(=O)c2nc3nccc(C)n3n2)c(C)c1	79.9*	175.9%	10.8%	30.4*	0.1%	195.5%
Cc1nn2cc(-c3ccc(N)cc3)nc2s1	69.3*	19.4%	-12.4%	34.8*	-0.1%	0.8%
CC[C@H](C)[C@H](NC(=O)CNC(=O)[C@@H](NC(=O)[C@@H](NC(=O)[C@H](Cc1ccc(O)cc1)NC(=O)[C@H](CC(C)C)NC(=O)[C@H](C)NC(=O)[C@H](CCC(N)=O)NC(=O)CNC(=O)[C@@H]1CCCN1C(=O)CNC(=O)[C@H](Cc1ccccc1)NC(=O)[C@H](Cc1cnc[nH]1)NC(=O)[C@@H](NC(=O)CNC(=O)[C@H](CCCNC(=N)N)NC(=O)[C@H](CCCNC(=N)N)NC(=O)[C@@H](NC(=O)[C@H](CC(N)=O)NC(=O)[C@@H](N)CS)[C@@H](C)O)[C@@H](C)CC)[C@@H](C)O)[C@@H](C)O)C(=O)O	-4.2	nt	nt	-7.8	nt	nt
O=C(C/C=N/OCc1ccc(Cl)cc1Cl)c1ccc(Cl)cc1	59.1	?	34.8%	3.7	-18.6%	-23.7%
COc1ccc(C)cc1-n1nnnc1SCC(=O)NC1CCCC1	nt	?	-11.7%	nt	-0.9%	44.0%
CCOC(=O)c1ccc(N/C=C/C(=O)c2ccc(OC)cc2)cc1	1.5	15.1%	5.9%	1.3	?	0.0%
O=C(OCC#CCSc1nc2ccccc2o1)c1cc2ccccc2o1	31.7	31.5%	55.7%	15.2*	11.8%	21.2%
C#CCN(C)CC/C=C1\c2ccccc2CSc2ccccc21	12.8	13.1µM*	?	1.2	-14.0%	?
CC1=C(C(=O)N2CCCCCC2)CC(CC(=O)NC2CCCC2)C(=O)N1Cc1ccc(C(C)(C)C)cc1 (stereo unspecified)	nt	nt	10.0%	nt	nt	nt
COc1ccc(C(=O)Nc2nc3ccccc3s2)c(OC)c1	-20.4	?	-1.0%	-7.0	-20.2%	13.1µM*
CC1CCc2sc3ncnc(N4CCN(CCO)CC4)c3c2C1 (stereo unspecified)	nt	-5.4%	2.0%	-5.9	-1.0%	?
c1ccc(COc2ccc(OCCCN3CCCCC3)cc2)cc1	53.1*	nt	-8.9%	31.9*	-3.4%	8.2%
CC(=O)Oc1ccc2c(=O)c(Oc3ccccc3)coc2c1OC(C)=O	-4.6	0.0%	30.2%	-2.6	-5.2%	30.4%
SMILES	Shiga inhibitor	Pf growth 48h	AMA1 RON2 block	CHX counter	SARS PLpro yeast	Pf growth 96h
Cc1ccc(C(=O)CCC(=O)Nc2ccccc2F)cc1	39.1	57.0%	-4.6%	32.5*	-4.8%	148.3%
CC(C)C[C@@H](CSc1ccccc1)N1CCN(CCc2ccccc2)CCC1=O	29.7*	?	-8.3%	18.1*	-5.0%	?
COc1ccc(-c2noc(C3CCCN(C(=O)c4ccc(F)cc4)C3)n2)cc1 (stereo unspecified)	70.9	-10.1%	-9.6%	26.1*	0.5%	93.7%
O=[N+]([O-])c1ccc(N=Nc2ccc(O)cc2O)cc1	26.2	nt	15.0%	31.8	-29.7%	0.329µM*
COc1cccc(-c2nnc(Nc3nc4c(F)cccc4s3)o2)c1	81.9*	32.1%	29.7%	38.2	-18.5%	?
Cc1cc(C(=O)NCCCN2CCCC2=O)no1	-6.7	7.1%	-1.7%	-3.2	5.1%	27.1%
O=C(NCc1ccc(F)cc1)c1c2c(nc3ccccc13)CCN(Cc1ccccc1)C2	-5.4	?	9.8%	0.7	?	0.0%
Cc1ccc2nc(-c3ccncc3)cc(C(=O)N3CCOCC3)c2c1	-5.0	-16.7%	4.7%	-2.2	-1.6%	10.4µM*
COc1ccccc1CNC(=O)C(=O)c1cn(CC(=O)N2CCOCC2)c2ccccc12	28.5	12.5%	0.0%	9.5	8.6%	-75.4%
c1ccc(OCCCN2CCCC2)cc1	2.7	nt	?	7.3	15.6%	4.5%
Cc1cc(C)c(OCC(O)CN2CCN(C(=O)c3ccccc3)CC2)c(C)c1 (stereo unspecified)	-6.9	?	-27.0%	-1.4	2.7%	6.57µM*
Nc1ccc2nc(SCc3ccc([N+](=O)[O-])cc3)sc2c1	44.6	88.3%	-5.4%	27.9*	-6.0%	52.3%
CC(=O)c1cccc(-n2c(CCC(=O)O)ccc2-c2ccccc2)c1	75.4*	-11.8%	-10.4%	40.1*	-1.2%	3.5%
COC(=O)c1cccc(CN2C(=O)C(C)Sc3cc(Cl)ccc32)c1 (stereo unspecified)	nt	nt	36.4%	nt	nt	nt
COc1ccc(Nc2nc(-c3cccs3)nc3ccccc23)cc1S(=O)(=O)N1CCOCC1	nt	nt	-9.2%	nt	nt	nt
COc1ccc(OCC(=O)Nc2ccccc2C(=O)Nc2ccc(C(=O)O)cc2)cc1	-9.1	16.8%	-0.2%	-0.4	-1.8%	0.0%
O=C(CN(C(=O)Cn1nnc(-c2ccccc2F)n1)c1cnc2ccccc2c1)NCC1CCCO1 (stereo unspecified)	-6.2	9.28µM*	1.9%	-1.9	2.8%	?
CN(C)c1ccc(C(=O)NN2C(=O)c3ccccc3C2=O)cc1	43.4	32.1%	-9.7%	15.2*	-0.5%	-22.8%
Cc1c(C(=O)Nc2ccc(Oc3ccccc3)cc2)sc2nc3n(c(=O)c12)CCC3	-17.3	11.7µM*	-1.7%	-2.6	-17.9%	16.5µM*
NC(=O)CC(NC(=O)Cc1ccc(Br)cc1)c1ccc(NCc2ccc(F)c(F)c2)c([N+](=O)[O-])c1 (stereo unspecified)	-1.2	-16.1%	-0.1%	-3.9	3.4%	-10.3%
CCOc1ccccc1C(=O)Nc1ccc(S(=O)(=O)Nc2nccc(C)n2)cc1	-5.0	-10.1%	-10.1%	-1.6	-2.7%	13.1µM*
